This note sets out measurements from PubChem BioAssay AID488969 (Vanderbilt High Throughput Screening Facility, 2010).

The full ranking holds about 110,000 compounds; the median of “z-score” is about -0.1, and the highest 2% start at about 2. The list comes from a sample in which the highest values are over-represented; it also holds similar structures and randomly drawn compounds. Calls of active or inactive are those of the source.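 How the source made its calls: active means z-score in the third read window above 3 or below -3; inactive means the rest.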

This assay deals with Metabotropic glutamate receptor 8 (Rattus norvegicus) (UniProt P70579). Nature of the assay: rat mGluR8 modulators via GIRK flux, primary screen, cell-based, thallium flux, HTS (AID 488969). Particulars: HEK293 rat mGluR8, GIRK (G protein-gated inwardly rectifying potassium channel) thallium flux, FluoZin2; at 10 µM; stronger effect = higher value; submaximal glutamate (EC20) added with thallium.
Metabotropic glutamate receptor 8 (Rattus norvegicus), sequence (P70579 whole entry, looked up): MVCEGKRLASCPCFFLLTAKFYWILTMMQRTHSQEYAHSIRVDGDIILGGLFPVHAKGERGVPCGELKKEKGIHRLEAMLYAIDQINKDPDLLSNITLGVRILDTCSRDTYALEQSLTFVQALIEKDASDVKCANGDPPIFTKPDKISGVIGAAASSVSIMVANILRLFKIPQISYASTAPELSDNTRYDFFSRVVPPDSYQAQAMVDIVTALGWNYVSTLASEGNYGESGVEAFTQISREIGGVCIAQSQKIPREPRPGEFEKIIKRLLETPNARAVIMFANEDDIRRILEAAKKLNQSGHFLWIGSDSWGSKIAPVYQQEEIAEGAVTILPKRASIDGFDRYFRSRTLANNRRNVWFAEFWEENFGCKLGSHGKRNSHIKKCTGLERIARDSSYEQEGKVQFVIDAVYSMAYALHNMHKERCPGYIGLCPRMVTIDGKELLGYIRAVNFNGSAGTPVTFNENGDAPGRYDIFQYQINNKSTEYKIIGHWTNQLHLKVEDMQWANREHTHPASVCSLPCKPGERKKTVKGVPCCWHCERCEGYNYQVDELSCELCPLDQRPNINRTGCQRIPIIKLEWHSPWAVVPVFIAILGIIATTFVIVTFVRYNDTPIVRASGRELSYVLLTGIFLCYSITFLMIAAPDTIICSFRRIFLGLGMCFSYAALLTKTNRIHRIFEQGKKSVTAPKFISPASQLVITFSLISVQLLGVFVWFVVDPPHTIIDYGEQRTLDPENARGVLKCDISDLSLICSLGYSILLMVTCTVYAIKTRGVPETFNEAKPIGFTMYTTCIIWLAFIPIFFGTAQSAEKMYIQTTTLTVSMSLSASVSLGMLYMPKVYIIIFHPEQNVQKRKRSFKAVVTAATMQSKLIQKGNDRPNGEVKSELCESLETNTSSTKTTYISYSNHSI
For `COc1cc(/C=C(\C#N)C(N)=O)ccc1OS(=O)(=O)c1ccc(C)cc1`, the z-score is -0.309.
As for `Cn1cc([N+](=O)[O-])c(C(=O)N/N=C/c2ccccc2)n1`, the figure is -0.138; as for `Cc1ccc(Cn2c(NCCc3ccccc3)nc3c2c(=O)n(C)c(=O)n3C)cc1`, -0.251; as for `COC(=O)[C@@H](NC(=O)Nc1ccc2c(c1)OCCO2)C(C)C`, 0.876.
The figure for `O=C(CSCC(=O)N1CCN(c2ccccc2)CC1)Nc1nc(-c2ccc(Cl)s2)cs1` is 0.16; for `O=C(CCCc1nc(-c2ccc(Cl)cc2)no1)N1CCOCC1` it is 3.9 (active); for `C/C(=N/NC(=O)CNc1ccc(C)cc1)c1ccc(Br)s1` it is 0.214.
As for `COC(=O)COc1cccc(NC(=O)c2cccs2)c1`, the figure is -0.153.
On to `O=C(CCn1c(=O)sc2ccccc21)Nc1ccon1`, for which the z-score amounted to -0.246.
The figure for `Cc1ccc2c(CC(=O)OC(C)C(=O)NCc3ccc4c(c3)OCO4)coc2c1` (stereo not given) is 2.05; for `FC(F)(F)c1cccc(-c2nnc3ccc(C(F)(F)F)cn23)c1` it is 0.312.
The compound `CCOC(=O)c1c(C)n(C)c2ccc(O)c(CN3CCCCC3)c12` showed a z-score of 0.782.
The figure for `CN(C)S(=O)(=O)N1CCN(C(=O)N(c2ccccc2)c2ccccc2)CC1` is -0.395; for `O=C(N/N=C/c1ccc(O)cc1)/C(=C/c1ccccc1)CCO` it is -0.0513.
As for `COC(=O)c1ccc(Cl)c(NC(=O)CN(c2ccc(OC)c(OC)c2)S(C)(=O)=O)c1`, the figure is 2.1; as for `C=CCN(CC=C)S(=O)(=O)c1ccc(NC(=S)NC(=O)/C=C/c2ccc(C)cc2)cc1`, -0.0815; as for `CCOC(=O)CC1C(=O)NCCN1Cc1cccc(OC)c1` (stereo not given), -0.139.
The compound `Cc1ccccc1C(=O)NC(=S)Nc1sc2c(c1C#N)CCC(C)C2` (stereo not given) gave a z-score of 1.82.
The figure for `O/N=C/c1cn(-c2ccccc2)nc1-c1ccc2c(c1)OCCO2` is -0.458; for `CCOC(=O)CN1C(=O)C(C)(C)Oc2ccc(C(=O)Nc3ccccc3OC)cc21` it is 2.42.
As for `CCOC(=O)c1ccc(NC(=O)C2=C(C)Nc3nc(CCCO)nn3C2c2cccc(C)c2)cc1` (stereo not given), the figure is 0.0656.
As for `CC(C)CC(=O)NC(=S)Nc1nc(-c2ccc(Cl)cc2)cs1`, the figure is 0.0823; as for `Cc1ccc(NC(=O)c2csnn2)c(C)c1`, 0.804.
Regarding `Oc1[nH]c2c(Cl)cc(Cl)cc2c1N=NC(=S)NCC1CCCO1` (stereo not given), the z-score was 7.5 (active).
The figure for `CC(=O)OCC(=O)Nc1ccc(N=Nc2ccccc2)cc1` is 0.277.
The figure for `CC(=O)CCc1ccc2oc(C(=O)O)c(C)c2c1` is -0.497.
With `CC(=O)c1sc(NC(=O)c2cc(-c3ccccc3)nn2-c2ccccc2)nc1C`, the z-score is 3 (active).
As for `COCCNC(=O)c1cc2c(=O)n(C)c3ccccc3c2n1C`, the figure is -0.524.
As for `Cc1ccccc1C(=O)Nc1ccccc1C(=O)N/N=C\c1ccco1`, the figure is 5.6 (active).
As for `C=CCNC(=O)CC(C)C(CCCCC)C(=O)O` (stereo not given), the figure is -0.15.
`Clc1ccccc1CSc1nnc(-c2ccccn2)n1Cc1ccco1` gave a z-score of 0.314.
The figure for `COC(=O)C(CC(C)C)NC(=O)c1ccc([N+](=O)[O-])c(C)c1` (stereo not given) is 2.9; for `O=C(Nc1cccc(-c2nc3ccccc3s2)c1)c1cc(-n2cnnc2)ccc1Cl` it is -0.00826.
As for `Cc1cccc(N=Cc2cc3c(cc2[N+](=O)[O-])OCO3)c1`, the figure is -0.0653; as for `O=C(Cc1ccccc1)N/N=C/c1cc(Br)c(Br)o1`, -0.248; as for `Cc1ccc(C(=O)Nc2nc(-c3cccnc3)cs2)o1`, -0.0733.
On to `CCn1cc(C(=O)O)c(=O)c2cc(F)c(N3CCN(S(=O)(=O)c4ccc(Br)cc4)CC3)cc21`, for which the z-score is -0.406.
The figure for `CSc1nc(-c2ccccc2)nc(SC)c1C(C)=O` is -0.493.
As for `Cc1oc(-c2ccccc2)nc1CS(=O)CC(=O)O` (stereo not given), the figure is 2.52; as for `CCCCSCCCNC(=O)Nc1cccc(OC)c1`, -0.211; as for `O=C(NC(C(=O)O)c1ccccc1)c1ccccc1` (stereo not given), 0.488.
The figure for `CCOC(=O)c1c(C)[nH]c(C(=O)COC(=O)/C=C/c2ccc3c(c2)OCO3)c1C` is 0.00271.
As to `COc1ccc2sc3ccccc3c(=O)c2c1`, the z-score was -0.213.
Consider `Cc1ccc(C(=O)NC(=S)Nc2ccccc2C(F)(F)F)c(C)c1`, for which the z-score stood at 0.996.
`Cc1csc(N(C(=O)c2cccc(S(=O)(=O)N(C)C)c2)c2ccccc2)n1`: the z-score is 2.2.
The figure for `CC(C)CC(=O)NS(=O)(=O)c1ccc(N)cc1` is 0.0965; for `Cc1cc(NC(=O)C(C)C)ncc1NC(=O)Cc1ccccc1` it is 1.07.
Take `CN1C(=O)CSC1=NCC12CC3CC(CC(C3)C1)C2`: the z-score is -0.123.
In turn, `CCOC(=O)c1nnn(-c2nonc2N)c1-c1cccc2ccccc12` gave a z-score of -1.66.
The figure for `CC1Cc2cc(/C(O)=C3/C(=O)C(=O)N(CCCn4ccnc4)C3c3ccco3)ccc2O1` (stereo not given) is -0.193; for `COc1ccc2nc(/N=C/c3c(C)[nH]n(-c4ccc(C)cc4)c3=O)sc2c1` it is 9.39 (active).
As for `CCC/C(=N\NC(=O)c1csc(C)c1C)c1cccs1`, the figure is 0.475; as for `COc1ccc(CCn2c(N)c(S(=O)(=O)c3cccs3)c3nc4ccccc4nc32)cc1OC`, -0.349.
As for `O=C(CSc1nnc2n1CCCN2C(=S)Nc1ccc(Cl)cc1)c1ccccc1`, the figure is -0.14.
Compound `CCOC(=O)Cn1c(=O)oc2cc(S(=O)(=O)NCCc3ccc(C)cc3)ccc21` yielded a z-score of -0.171.
As for `Cc1ccc(C(=O)NC(=S)Nc2ccc3c(c2)OCCO3)c(C)c1`, the figure is 2.7.
In turn, `O=C(COC(=O)CCCSc1nc2ccccc2[nH]1)NC(=O)NC1CCCC1` yielded a z-score of -0.664.
The figure for `CC(NC(=O)COC(=O)/C=C/c1ccc([N+](=O)[O-])cc1)c1ccccc1` (stereo not given) is -0.366; for `O=C(COc1ccc(S(=O)(=O)NC2CCCCC2)cc1)NCc1cccnc1` it is -0.589.
Turning to `CC(NC(=O)COc1ccccc1)C(=O)NC1=NCCS1` (stereo not given), the z-score was 3.96 (active).
As for `Cc1ccccc1NC(=S)NC(C)CCc1ccccc1` (stereo not given), the figure is 0.22; as for `Cc1cc(-c2n[nH]c(=S)n2/N=C/c2cccc([N+](=O)[O-])c2)n[nH]1`, -0.221.
`COc1ccccc1NC(=S)NC(=O)CCCOc1ccc(Cl)cc1Cl` showed a z-score of -0.0968.
As for `O=C(CSc1nnc(-c2ccc(Br)cc2)n1CCc1ccccc1)NC1CCS(=O)(=O)C1` (stereo not given), the figure is -0.076; as for `Clc1ccc(OCc2cc(-c3ccccc3)no2)cc1Cl`, -0.0469; as for `Fc1ccccc1-c1nnc2c3ccccc3nc(N3CCOCC3)n12`, -0.0489.
Compound `COc1ccc(OC)c(C(=O)CSc2nc3cccnc3n2C)c1` registered a z-score of 0.718.
The figure for `COc1ccc(-n2c(=O)[nH]cc(C(=O)Nc3ccc(NC(C)=O)cc3)c2=O)cc1` is 9.34 (active); for `CC(C)Cn1c(SCC(=O)N2CCCCC2)nc2ccccc2c1=O` it is -0.537.
The figure for `C/C(=N\NC(=O)c1c(Cl)c(C)nn1C)c1ccc(NC(=O)COc2ccc(Cl)cc2C)cc1` is 0.132.
The figure for `COc1ccccc1C(c1nnnn1C(C)(C)C)N1CCN(Cc2ccncc2)CC1` (stereo not given) is -0.332; for `CCOc1nc(-c2ccc(Cl)cc2Cl)ccc1C#N` it is -0.211; for `Cc1cc2[nH]c(=S)[nH]c2cc1C` it is 0.151.
Consider `Cn1c(NCC(O)CO)nc2c1c(=O)n(Cc1ccc(Cl)c(Cl)c1)c(=O)n2C` (stereo not given), for which the z-score was -0.188.
In turn, `Cc1cc(/C([O-])=C(/C(=S)Nc2ccc(F)cc2)[n+]2ccccc2)c(C)n1-c1ccc(F)cc1` had a z-score of -0.454.
As for `CCC(C)(C)n1nnnc1CN1CCN(c2nc3cc(OC)ccc3cc2C#N)CC1`, the figure is -1.2; as for `CC(C)CCn1c(Oc2ccc(Cl)cc2)nc2c1c(=O)n(C)c(=O)n2C`, -0.037; as for `C/C(=N\Nc1nc2ccccc2[nH]1)c1ccc(Cl)s1`, -1.3.
As for `CC(C)OCCCn1c(=S)[nH]c2cc3c(cc2c1=O)OCO3`, the figure is 6.19 (active); as for `Cc1ccc(OCc2nc(-c3ccc(-n4cccc4)cc3)no2)cc1C`, -0.0508.
The figure for `CCOC(=O)CC1ON(C)C(=O)N1c1ccc([N+](=O)[O-])cc1` (stereo not given) is 0.0464.
With `CCNC(=S)N1CCN(c2ccc([N+](=O)[O-])cc2)CC1`, the z-score was 0.99.
The figure for `CC(C)Cn1c(-c2ccc(Br)o2)n[nH]c1=S` is 1.12; for `S=c1[nH]nc(-c2ccncc2)n1/N=C/c1ccccc1` it is -0.00784.
The figure for `CCCCOP(=O)(OCCCC)C(O)c1ccc(Br)cc1` (stereo not given) is -0.269; for `O=C(CSc1nnc(Nc2ccccc2)s1)NN1C(=O)NC2(CCCCC2)C1=O` it is 2.14.
In turn, `O=c1[nH]c(CN2CCc3ccccc3C2)nc2ccccc12` showed a z-score of 0.446.
For the compound `O=C(Nc1nnc(-c2cccs2)o1)c1cccc(C(F)(F)F)c1`, the z-score was 14.1 (active).
The figure for `Cc1c(C(=O)NCc2cccnc2)oc2ccc(S(=O)(=O)N3CCCCC3)cc12` is 1.3; for `CC(/C=N/NC(=O)c1nn(C)c(C)c1Br)=C\c1ccccc1` it is -0.0235; for `Cc1ccc(C(=O)O)cc1S(=O)(=O)N1CCC(C(=O)O)CC1` it is 0.299.
`CCOC(=O)CCc1c(C)c2ccc(OCC(=O)N(CC)CC)c(C)c2oc1=O` came in with a z-score of -0.0102.
The figure for `O=C(Nc1ccncc1)Nc1ccccn1` is -0.133; for `Cc1ccccc1NC1C=CS(=O)(=O)C1` (stereo not given) it is -0.358.
The figure for `CCN(C(=O)CN1CCN(c2ccccc2OC)CC1)c1c(N)n(Cc2ccccc2)c(=O)[nH]c1=O` is 0.391; for `NS(=O)(=O)c1ccc(S(=O)(=O)N2CCCC2)cc1` it is 3.11 (active).
As for `COC(=O)c1ccc(Cl)c(NC(=O)CN2CCN(C)CC2)c1`, the figure is 4.17 (active); as for `Cc1nn(Cc2c(F)c(F)c(F)c(F)c2F)c(C)c1NC(=O)c1ccc(COc2ccccc2Cl)o1`, -0.506; as for `O=C(NC(=S)Nc1ccc(Br)cn1)c1cncc(Br)c1`, 0.371.
Compound `CCN(C(=O)C1CCN(S(=O)(=O)c2cccc3nonc23)CC1)c1ccccc1` displayed a z-score of -0.39.
The figure for `CCCN(CCC)c1nc2ccccc2nc1C(C#N)C(=O)OC(C)COC` (stereo not given) is -3.86 (active); for `O=C(NCCc1csc(-c2cccnc2)n1)c1cccc2ccccc12` it is 0.472; for `O=C(NNc1nc(-c2ccccc2)cs1)c1ccccc1` it is -1.53.
`CNC(=S)NN(c1ccccc1)c1ccccc1` had a z-score of -0.0349.
The figure for `COc1ccc(C(=O)N(NC(=O)Oc2ccccc2)C(C)(C)C)cc1` is 0.485; for `COc1cccc(C2OC(=O)c3ccccc3N2C(C)=O)c1OC(C)=O` (stereo not given) it is 0.116.
With `COc1ccc(C(=O)N/N=C/c2cccc3cccnc23)cc1`, the z-score came to -0.417.
The figure for `Cc1ccc(CN2C3=NCCCN3c3ccccc32)cc1` is 3.51 (active); for `COCCNS(=O)(=O)c1ccc(-c2ccc(C)cc2)cc1` it is -0.0903.
As for `O=C(CSc1ccccn1)N1CCN(c2ccccc2)CC1`, the figure is 0.0291.
